Screens: PubChem BioAssay, National Center for Advancing Translational Sciences (NCATS)
Compounds with a hit are over-represented: about 12% of the library has one in this group of screens.
AmpC no deterg – inhibitors of E. coli AmpC beta-lactamase without detergent. Potency, µM (series often up to 57.1 µM), for the others: at the highest dose activity change, negative = inhibition, most hits filed as inhibitors. AID 485341. AmpC nitrocefin hydrolysis, absorbance 480 nm, 0.0001% Triton. 0.52% of 330,000 active. P00811;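 further: plate controls were no compound for no effect and no enzyme for full effect; nearly all actives have a fitted effect of over 20% in size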
Target sequence (P00811 whole entry, looked up): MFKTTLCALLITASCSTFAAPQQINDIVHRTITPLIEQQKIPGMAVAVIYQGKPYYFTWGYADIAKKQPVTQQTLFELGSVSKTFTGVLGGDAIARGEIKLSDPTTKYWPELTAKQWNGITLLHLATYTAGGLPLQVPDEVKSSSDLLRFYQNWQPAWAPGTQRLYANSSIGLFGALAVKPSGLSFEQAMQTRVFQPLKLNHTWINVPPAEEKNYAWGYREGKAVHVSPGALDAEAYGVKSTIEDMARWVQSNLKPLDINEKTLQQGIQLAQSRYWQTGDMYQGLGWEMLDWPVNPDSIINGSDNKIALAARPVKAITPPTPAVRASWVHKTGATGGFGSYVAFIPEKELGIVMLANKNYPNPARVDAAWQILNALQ
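20 mM phosphate pH 7.0 + 0.01% (detergent screen) or 0.0001% Triton X-100; 5.3 nM AmpC reagent; cpd preinc 15 min RT; nitrocefin (800 uM stock) to start; A480 q20 s × 4 min; Activity was normalised to no-enzyme and no-compound control wells.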
Sm TGR block – blocks Schistosoma mansoni thioredoxin glutathione reductase; Q962Y6; Potency, µM (top dose mostly 114 µM), without a hit: at the highest dose activity change, negative = inhibition, usual class: inhibitors; 3% of 360,000 active; purified TGR, DTNB reduction, TNB absorbance 405 nm; further: on the % scale 0 is the no-effect control and ±100 the full control effect; nearly all actives have a fitted effect of over 60% in size
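TGR 20 nM + NADPH 100 uM (dispensed conc.), cpd preinc 15 min RT; start with NADPH (500 uM addition) then DTNB (15 mM addition). Kinetic TNB absorbance, 405 nm filter. Four-parameter Hill fit across titration.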
Pf growth 96h – inhibits malaria parasite growth, 96 h. P. falciparum luciferase reporter growth, 96 h. Potency, µM (series often up to 28.7 µM), for the others: at the highest dose activity change, negative = inhibition, actives largely listed as inhibitors. 6.9% of 320,000 active; further: on the % scale 0 is the no-effect control and ±100 the full control effect
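Luminescence readout: decreased luciferase signal marks inhibited growth of reporter-expressing P. falciparum in infected red cells (2% hematocrit, 0.05% parasitemia final), exposed to compound two generations (96 h, 37 C, 5% CO2).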
Pf growth 48h – inhibits P. falciparum growth in the first generation, 48 h | P. falciparum luciferase growth in erythrocytes, 48 h | 5.9% of 310,000 active | AID 504832 | Potency, µM (titrated, usually from 28.7 µM), inactives show at the highest dose activity change, negative = inhibition, usual class: inhibitors; further: on the % scale 0 is the no-effect control and ±100 the full control effect
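Parasite viability was followed by luminescence of a genomically integrated firefly luciferase. Cultures held 0.1% parasitemia at 2% hematocrit (final), incubated under 5% CO2 at 37 C.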
AmpC inh detg – blocks E. coli AmpC beta-lactamase in detergent assay | P00811 | AmpC hydrolysis of nitrocefin, absorbance 480 nm, 0.01% Triton | 0.041% of 370,000 active | Potency, µM (top dose mostly 114 µM), for inactives: top-dose activity change, negative = inhibition, most hits filed as inhibitors | AID 485294;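 further: 0% = no-compound wells and -100% = no-enzyme wells; nearly all actives have a fitted effect of over 25% in size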
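AmpC (5.3 nM in the dispensed reagent) in 20 mM phosphate pH 7.0 with 0.01% (detergent screen) or 0.0001% Triton X-100 was preincubated with compounds for 15 min at room temperature. Nitrocefin was then added from an 800 uM solution, and hydrolysis was followed at 480 nm.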
SARS PLpro yeast – inhibitors of SARS-CoV papain-like protease in yeast | S. cerevisiae expressing SARS-CoV PLpro, growth rescue | Potency, µM (series often up to 32.9 µM), inactives show at the highest dose activity, positive = growth rescue, usual class: activators | 0.19% of 330,000 active; calls by dose curve; further: 0% is about no effect; nearly all actives have a fitted effect of over 55% in size
Numbers without * were called inactive; ! = repeats disagree; [ ] = remark or other dose. Unless noted, the call rests on the fitted dose curve; in most records, active means well fitted curve in the direction sought with a large enough effect; inconclusive means small, poorly fitted or top-dose-only effect, or another doubt; inactive means no such curve, though single readings can be large; an effect the other way counts as inactive or inconclusive. Potency means the concentration at half of the fitted maximal effect.

How did COc1cc2c(cc1OC)C(c1cc(OC)c(OC)c(OC)c1)NCC2 (centres undefined) do in these assays?
AmpC no deterg: -37%; Sm TGR block: 4%; Pf growth 96h: -6%; Pf growth 48h: -1%; AmpC inh detg: -2%; SARS PLpro yeast: -2%

Results for Cc1ccc(NC(=O)CSc2nc3c(c(=O)[nH]2)CCC3)cc1Cl ?
Sm TGR block: 11%; AmpC inh detg: -1%

How did O=C(Oc1ccc(C(=S)N2CCOCC2)cc1Cl)c1ccccc1F do in these assays?
AmpC no deterg: 69%; Sm TGR block: -1%; Pf growth 96h: -3%; Pf growth 48h: -2%; AmpC inh detg: inconclusive; SARS PLpro yeast: inconclusive

Results for CC(=O)c1ccc(NS(=O)(=O)c2cc3c(cc2C)N(C)CCO3)cc1 ?
AmpC no deterg: -25%; Sm TGR block: -12%; Pf growth 96h: 25%; Pf growth 48h: 15%; AmpC inh detg: -8%; SARS PLpro yeast: 0%

How did Cc1ccc2cccc(NC(=O)c3ccc(-c4cccc(Cl)c4Cl)o3)c2n1 do in these assays?
Sm TGR block: 0%; AmpC inh detg: -1%

Results for CCOc1ccc(C(=O)Nc2ccc(S(=O)(=O)Nc3nc(C)cc(C)n3)cc2)cc1OC ?
Sm TGR block: 5%; AmpC inh detg: 14%

Results for C#CCOCCOCCOCCNc1nc(N2CCN(C(=O)[C@H]([C@@H](C)CC)n3cc([C@@H](N)CC(C)C)nn3)CC2)nc(N2CCN(C(=O)[C@H](Cc3cc4ccccc4[nH]3)n3cc([C@@H](N)C(C)CC)nn3)CC2)n1 (some centres undefined) ?
AmpC no deterg: 206%; Sm TGR block: inconclusive; Pf growth 96h: 1.2µM*; Pf growth 48h: 4.7µM*; AmpC inh detg: -4%; SARS PLpro yeast: -3%

How did O=C(c1ccc2c(c1)OCO2)N1CCC2(CC1)Oc1ccc(F)cc1C(=O)C21CC(c2ccccc2)=NO1 (centres undefined) do in these assays?
AmpC no deterg: 72%; Sm TGR block: -7%; Pf growth 96h: inconclusive; Pf growth 48h: 13µM*; AmpC inh detg: 2%; SARS PLpro yeast: 0%

Results for O=C(Cc1cccc2ccccc12)N/N=C/c1ccc(Sc2nc3ccccc3s2)o1 ?
AmpC no deterg: -17%; Sm TGR block: 4%; Pf growth 96h: inconclusive; Pf growth 48h: inconclusive; AmpC inh detg: 8%; SARS PLpro yeast: 9%

What do the screens show for `CCOC(=O)C1CCCN(c2nc3c(S(=O)(=O)c4ccc(C)c(C)c4)nnn3c3ccc(Cl)cc23)C1` (centres undefined)?
Sm TGR block: -3%; AmpC inh detg: 21%

Results for C[C@@H]1CN([C@@H](C)CO)C(=O)c2cc(NC(=O)CCN3CCOCC3)ccc2O[C@@H]1CN(C)C(=O)Nc1ccccc1 ?
AmpC no deterg: 77%; SARS PLpro yeast: -49%

What do the screens show for `COc1ccccc1Nc1cc(C(=O)NCCCN2CCOCC2)c2ccccc2n1`?
AmpC no deterg: 179%; Sm TGR block: 8%; Pf growth 96h: 0.93µM*; AmpC inh detg: 10%; SARS PLpro yeast: -1%

Results for COc1ccc(/C=C/C(=O)O)cc1S(=O)(=O)NCc1ccccc1 ?
AmpC no deterg: -17%; Sm TGR block: 5%; Pf growth 96h: 0%; Pf growth 48h: 74%; AmpC inh detg: -1%; SARS PLpro yeast: -2%

What do the screens show for `CCc1ccc(C(=O)c2cn(CC(=O)Nc3ccc(F)cc3)c3ccc(OC)cc3c2=O)cc1`?
Sm TGR block: 6%; AmpC inh detg: 12%

What do the screens show for `COc1ccc(Cl)cc1NC(=O)CNc1ccccc1CN(C)C1CCCCC1`?
AmpC no deterg: -11%; Sm TGR block: 1%; Pf growth 96h: inconclusive; Pf growth 48h: inconclusive; AmpC inh detg: -1%; SARS PLpro yeast: 0%

What do the screens show for `COC(=O)c1ccc(C(=O)NC2CCCc3c2cnn3-c2ccccc2F)nc1` (centres undefined)?
AmpC no deterg: 50%; Sm TGR block: -12%; Pf growth 96h: inconclusive; Pf growth 48h: 11%; AmpC inh detg: -10%; SARS PLpro yeast: -4%

What do the screens show for `COc1ccc(OC(C)C(=O)Nc2ccc([N+](=O)[O-])cc2)cc1` (centres undefined)?
AmpC no deterg: -21%; Sm TGR block: 0%; Pf growth 96h: 15µM*; Pf growth 48h: inconclusive; AmpC inh detg: -12%; SARS PLpro yeast: 4%

Results for Cn1c(=O)c2c(nc(CN3CCc4ccccc4C3)n2Cc2ccccc2F)n(C)c1=O ?
AmpC no deterg: 55%; Sm TGR block: -3%; Pf growth 96h: inconclusive; Pf growth 48h: 4.7µM*; AmpC inh detg: 1%; SARS PLpro yeast: -5%

How did Cc1cccc(N2CCN(C(=O)CS(=O)(=O)Cc3nc(-c4ccccc4C)oc3C)CC2C)c1 (centres undefined) do in these assays?
Sm TGR block: 6%; AmpC inh detg: 8%

How did COC(=O)c1cc(NS(=O)(=O)c2ccc(N3CCOCC3)c(N)c2)cc(C(=O)OC)c1 do in these assays?
AmpC no deterg: 2%; Sm TGR block: 6%; Pf growth 96h: 4.1µM*; Pf growth 48h: inconclusive; AmpC inh detg: 5%; SARS PLpro yeast: inconclusive

What do the screens show for `CN(C)C1(CNC(=O)C2CCN(S(=O)(=O)c3cc(Cl)ccc3Cl)CC2)CCCCC1`?
AmpC no deterg: 6%; Sm TGR block: 25µM*; Pf growth 96h: -48%; Pf growth 48h: 6%; AmpC inh detg: -6%; SARS PLpro yeast: 2%

Results for O=C(Sc1cccc2cccnc12)c1ccc(F)cc1 ?
AmpC no deterg: -28%[11.4 µM]; Sm TGR block: inconclusive; Pf growth 96h: inconclusive; Pf growth 48h: 6.6µM*; AmpC inh detg: -18%; SARS PLpro yeast: -1%

Results for C#CCOCCOCCOCCNc1nc(N2CCN(C(=O)C(Cc3ccc(O)cc3)n3cc(C(N)CC(C)C)nn3)CC2)nc(N2CCN(C(=O)C(Cc3cc4ccccc4[nH]3)n3cc(C(N)C(C)CC)nn3)CC2)n1 (centres undefined) ?
AmpC no deterg: 176%; Sm TGR block: 0%; Pf growth 96h: inconclusive; Pf growth 48h: inconclusive; AmpC inh detg: 2%; SARS PLpro yeast: 0%

Results for COc1ccc(/C=N/Nc2nc(Nc3ccccc3)nc(N3CCCC3)n2)cc1[N+](=O)[O-] ?
AmpC no deterg: -31%; Sm TGR block: -1%; Pf growth 96h: -6%; Pf growth 48h: 2.1µM*; AmpC inh detg: -1%; SARS PLpro yeast: 3%

How did CC(=O)c1cc(NC(=O)c2ccccc2)c(=O)oc1C do in these assays?
AmpC no deterg: -21%; Sm TGR block: 35µM*; Pf growth 96h: 94%; Pf growth 48h: inconclusive; AmpC inh detg: -5%; SARS PLpro yeast: 0%

What do the screens show for `CC(=NCC1CCCO1)c1c(O)n(-c2ccc(C)cc2)c(=O)[nH]c1=O` (centres undefined)?
AmpC no deterg: -13%; Sm TGR block: -3%; Pf growth 48h: -14%; AmpC inh detg: 1%; SARS PLpro yeast: -12%

What do the screens show for `CCOc1ccccc1OCCn1nnc2ccccc21`?
AmpC no deterg: -2%; Sm TGR block: -3%; Pf growth 96h: 10µM*; Pf growth 48h: 0%; AmpC inh detg: 4%; SARS PLpro yeast: -3%
